Results published in PubChem BioAssay (NCATS).
Inconclusive results are not listed. Calls of active or inactive are those of the source. Calls follow the shape of the dose curve; as a rule, active = well fitted inhibition curve with a large enough effect; inconclusive = small, poorly fitted or top-dose-only effect; inactive = no such curve, though single readings can be large or run the other way.
Potency is read from the fitted curve at half-maximal effect.

Test: BET inhibitor-based combinations targeting novel dependencies in MECOM-rearranged (r) AML: UCSD-AML1 cell line (AID 2202235); also: nearly all actives have a fitted effect of over 40% in size;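 as to viability (% of control): plate controls were DMSO vehicle wells for no effect and blank wells for full effect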
Settings: UCSD-AML1 AML cells viability, CellTiter-Glo, 48 h; series mostly up to 46 µM; viability (% of control): at the top concentration
Source text: Ecotropic viral insertion site 1 (EVI1) is located on chromosome 3q26.2 as part of the MECOM (MDS and EVI1 complex) locus. Under normal hematopoiesis, EVI1 is a regulator of hematopoietic stem cell maintenance and self-renewal and EVI1 levels decrease as the cells differentiate. In approximately 5-10% of de novo acute myeloid leukemia (AML) EVI1 is aberrantly expressed, including Chromosomal inv(3)(q21;q26.2) or t(3;3)(q21;q26.2) alterations (MECOM-r) that account for about 50% of AML with EVI1 overexpression 31. AMLs with high levels of EVI1 have a poor prognosis and an overall survival time averaging between 10-14 months. EVI1 overexpression confers resistance in leukemia cells, highlighting the need to develop new targeted therapies for EVI1 overexpressing AMLs. Here, we performed an unbiased chemical drug screening by evaluating the single agent activity of a collection of 2,480 oncology-focused, approved and investigational drugs (NCATS Mechanism Interrogation Plates, MIPE v5.0) against a panel of seven AML cell lines. These included four MECOM-r cell-lines (AML-191, AML-194, UCSD-AML1 and HNT-34) and three non-MECOM-r AMLs (MV4-11, OCI-AML3 and SET-2). Exploiting the mechanistic redundancy built in the library, we identified target-level sensitivities in MECOM-r AML cells and relative activity as compared to other AML subtypes.
A collection of 2480 mechanistically annotated dugs (MIPE v5.0) was used to screen four 3q26.2 rearranged AML cell lines and three non-3q26.2 rearranged AML cell lines. This library purposely exploits redundancy by including multiple inhibitors of key onco-targets, while simultaneously encompassing mechanistic diversity, targeting more than 800 distinct mechanisms of action. Briefly, cells were seeded in 5 uL of growth media using a Multidrop Combi dispenser into 1536 well white polystyrene tissue culture treated plates (Corning) at a density of 500cells/well. For each cell-line, for each of the 2480 drugs in MIPE v5.0 library, an 11-point dose curve was generated via a 1536 pin-tool. Plates were incubated for 48 hr at standard incubator conditions, covered by a stainless steel gasketed lid to prevent evaporation. Cell viability was determined by luminescence based, Cell Titer Glo assay (Promega). In detail, 3 uL of Cell Titer Glo were added to each well and plates were incubated at room temperature for 15 min with a stainless-steel lid in place. Luminescence readings were taken using a Viewlux (PerkinElmer) with a 2 s exposure time per plate. Compound dose-response curves were normalized to DMSO and empty well controls on each plate. Quantitative drug activity data from dose-response curves was determined utilizing area Under the Curve (AUC) and Z-transformed AUC (Z-AUC, a mean-centering transformation applied to each individual cell-line screened).
For `CC1(C)S[C@H]2[C@H](NC(=O)[C@@H](N)c3ccc(O)cc3)C(=O)N2[C@H]1C(=O)O`, the “viability (% of control)” value was 124% (inactive). With `O=C1NC(=O)[C@@H](c2c[nH]c3ccccc23)[C@H]1c1cn2c3c(cccc13)CCC2` the Potency was 1.05 µM (active). For `O=C1CC(c2c[nH]c3ccc(F)cc23)C(=O)N1` (stereo not given), the “viability (% of control)” value was 108% (inactive). In the case of `CN(C)C(N)=NC(=N)N`, the “viability (% of control)” value is reported as 107% (inactive). In the case of `NC(=O)c1ccc2nc(-c3ccc(C4(N)CCC4)cc3)c(-c3ccccc3)n2n1`, the Potency is reported as 3.72 µM (active). For `C=CC(=O)Nc1ccc2ncnc(Nc3ccc(OCc4cccc(F)c4)c(Cl)c3)c2c1`, the Potency was 7.42 µM (active). With `Cc1nnc(C[C@@H]2C=C(c3ccc(Cl)cc3)c3ccccc3-n3c(C)nnc32)o1` the Potency was 2.09 µM (active). With `Cn1c(NCCN(CCO)CCCc2ccc([N+](=O)[O-])cc2)cc(=O)n(C)c1=O` the “viability (% of control)” value was 108% (inactive). With `N#Cc1ccc(-c2c(-c3ncn[nH]3)sc(N3CCOCC3)c2C#N)c(F)c1` the Potency was 1.32 µM (active). With `OCCOc1ccc(/C(=C(/CCCl)c2ccccc2)c2ccccc2)cc1` the “viability (% of control)” value was 106% (inactive). With `COc1cc2nccc(Oc3ccc(NC(=O)c4cn(C(C)C)c(=O)n(-c5ccc(F)cc5)c4=O)cc3F)c2cc1OC` the “viability (% of control)” value was 100% (inactive). With `Cc1ccc(-n2c(C)cc(-c3nnc4n3CCCCC4)c2C)cc1` the “viability (% of control)” value was 107% (inactive). In the case of `C[C@@]12C(=O)OC(=O)[C@]1(C)[C@H]1CC[C@@H]2O1`, the Potency is reported as 7.42 µM (active). For `O=C(/C=C/c1cccnc1)NCCCCC1CCN(C(=O)c2ccccc2)CC1`, the Potency was 0.0083 µM (active). In the case of `N=C(N)c1ccc2nc(-c3cc(CC(=O)N[C@@H](CC(=O)O)C(=O)O)cc(-c4cc(S(N)(=O)=O)ccc4O)c3O)[nH]c2c1`, the “viability (% of control)” value is reported as 109% (inactive). In the case of `CC(C)c1c(-c2ccccc2)nc2c(C#N)c[nH]n2c1=O`, the “viability (% of control)” value is reported as 106% (inactive). In the case of `CC(=O)N[C@H]1CSSC[C@@H](C(N)=O)NC(=O)[C@H](C(C)C)NC(=O)[C@H](C)NC(=O)[C@H](Cc2cnc[nH]2)NC1=O`, the “viability (% of control)” value is reported as 113% (inactive). With `Cc1ccc2cc(-c3c(C)ccc(C(=O)c4c(-c5ccccc5)n(C)n(-c5ccccc5)c4=O)c3N)ccc2n1` the “viability (% of control)” value was 99.1% (inactive). For `N#CC(c1ccnc(NCCc2cccnc2)n1)c1nc2ccccc2s1` (stereo not given), the Potency was 18.6 µM (active). In the case of `O=C(N[C@H]1CCC[C@H](CO)C1)C1CCN(c2nc3cc(Cl)c(-c4ccc(Cl)cc4)cc3o2)CC1`, the “viability (% of control)” value is reported as 104% (inactive). For `N#Cc1ccc(C(c2ccc(C#N)cc2)n2cncn2)cc1`, the “viability (% of control)” value was 96.6% (inactive). For `COC(=O)N[C@@H](C)CNc1nccc(-c2cn(C(C)C)nc2-c2cc(Cl)cc(NS(C)(=O)=O)c2F)n1`, the Potency was 2.63 µM (active). With `C/C=C/C/C=C/CCC(=O)[C@H]1O[C@H]1C(N)=O` the Potency was 20.9 µM (active). With `O=C(NO)c1cnc(NC2(c3ccccc3)CC2)nc1` the Potency was 8.33 µM (active). For `Cc1c[nH]c2nc(Nc3ccc(N4CCN(C)CC4)c(F)c3)nc(-c3cccc(CC#N)c3)c12`, the Potency was 0.742 µM (active). For `CS(=O)(=O)c1ccc(-c2cnc(NCc3ccco3)n3cnnc23)cc1`, the “viability (% of control)” value was 101% (inactive). With `C[C@@H](OC[C@@]1(c2ccccc2)CC[C@]2(CCC(=O)N2)CN1)c1cc(C(F)(F)F)cc(C(F)(F)F)c1` the Potency was 23.5 µM (active). In the case of `COc1ccc(S(=O)(=O)NCc2ccc(C(=O)NCCc3ccc(Cl)cn3)cc2)cc1`, the “viability (% of control)” value is reported as 106% (inactive). With `CC(C)(O)CS(=O)(=O)Nc1ccc2c(c1)CCN(C(=O)COc1cccnc1)C2` the Potency was 0.332 µM (active). With `COc1ccc(Cl)cc1-c1cc(=O)[nH]c(=S)n1CC(N)=O` the “viability (% of control)” value was 106% (inactive). With `Cc1cc(/C=c2/sc3nc4ccccc4n3c2=O)c(C)n1-c1ccccc1` the “viability (% of control)” value was 88% (inactive). With `C[C@]12CCC3=C4CCC(=O)C=C4CC[C@H]3[C@@H]1CC[C@@]2(O)CC#N` the “viability (% of control)” value was 105% (inactive). With `CN1CCN(c2cccc(Nc3nc4c(-c5ccc(S(C)(=O)=O)cc5)cccn4n3)c2)CC1` the Potency was 1.66 µM (active). With `C[C@H]1O[C@@H](O[C@H]2[C@@H](O)C[C@H](O[C@H]3[C@@H](O)C[C@H](O[C@H]4CC[C@@]5(C)[C@H](CC[C@@H]6[C@@H]5C[C@@H](O)[C@]5(C)[C@@H](C7=CC(=O)OC7)CC[C@]65O)C4)O[C@@H]3C)O[C@@H]2C)C[C@H](O)[C@@H]1O` the Potency was 0.132 µM (active). For `CCc1ccc(N(CC(C)C)S(=O)(=O)c2ccc(OCC3CCOCC3)c(CO)c2)cc1`, the “viability (% of control)” value was 95.8% (inactive). For `CCC1CCCCN1C(=O)n1ncc(C(O)(c2ccccc2)c2ccccc2)n1` (stereo not given), the Potency was 20.9 µM (active). In the case of `Cc1c(-c2ccc(-c3ccccc3F)cc2)nc2ccc(F)cc2c1C(=O)O`, the Potency is reported as 0.742 µM (active). With `C[C@H]1[C@H](C)CC[C@]2(C(=O)O)CC[C@]3(C)C(=CC[C@@H]4[C@@]5(C)CC[C@H](O)C(C)(C)[C@@H]5CC[C@]43C)[C@H]12` the “viability (% of control)” value was 104% (inactive). With `Cc1[nH]cnc1CN1CCN(C(=O)N[C@@H](CC(C)C)C(=O)O)[C@@H](Cc2ccccc2)C1=O` the “viability (% of control)” value was 113% (inactive). With `C=C1/C(=C/C=C2\CCCC3(C)[C@@H]([C@H](C)/C=C/C=C/C(O)(CC)CC)CC[C@@H]23)C[C@@H](O)C[C@@H]1O` (stereo not given in full) the “viability (% of control)” value was 114% (inactive).
